Results from the supplement of paper PMC6555819.

How the values were obtained:
Experiment in all cases: PBM binding z-score (relative to random genomic background probes); higher = stronger binding; sequences stand for … in GC…GCGATTGACAGCGTAGAATGAAGG
[1] = system: RARb homodimer (NR concentration 270 nM)
How it was run: (§1)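 On custom Agilent 4×180K arrays, double-stranded probes with 34-nt variable regions carried direct-repeat seeds, single-nucleotide variants, half-site ablations or random human genomic background. Ligand-free nuclear receptor dimers were applied for 1 h, and binding was read with antibodies against each partner (one per run). Binding z-scores come from regression-normalized fluorescence, with the random background probes as reference.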

[2] = system: RARg:RXRa (NR concentration 270 nM, RXRa partner concentration 90 nM)
How it was run: as §1

[3] = system: RARg homodimer (NR concentration 270 nM)
How it was run: as §1

[4] = system: RXRa DBDmut IVT, anti-RXR (DBD mutation: RXRa K156A/R161A, NR concentration 90 nM)
How it was run: as §1

[5] = system: RXRa homodimer (NR concentration 180 nM)
How it was run: as §1

[6] = system: THRa:RXRa (NR concentration 90 nM, RXRa partner concentration 90 nM)
How it was run: as §1

[7] = system: THRa homodimer (NR concentration 90 nM)
How it was run: as §1

[8] = system: VDR homodimer (NR concentration 270 nM)
How it was run: as §1

Sequence | PBM binding z-score [1] | PBM binding z-score [2] | PBM binding z-score [3] | PBM binding z-score [4] | PBM binding z-score [5] | PBM binding z-score [6] | PBM binding z-score [7] | PBM binding z-score [8]
AGAATGAGGTGATACGTAGATCAGGGAAGAAAGT | 0.297 | 0.451 | 0.546 | -0.351 | 0.719 | 1.57 | 0.357 | -0.382
TCGAGTAGGTTAGTCGGGGCATACAGCCAACATA | 0.452 | 0.28 | 0.255 | 0.235 | 0.45 | 1.02 | -0.188 | -0.0779
GCTCGGAGGACAAGGACAGAGCTTTGTCCGTAGA | 0.139 | -0.0807 | 0.418 | -0.45 | -0.592 | 1.31 | 0.61 | -0.639
ACTAGCAGGCCAAGGGCCACTCAAGATTAGTCCG | 0.598 | 0.143 | 0.443 | -0.506 | 0.0111 | -0.212 | -0.921 | -0.964
CGTCCAAGGTCAAAGGTCAGTGACGAGATGACGG | 5.47 | 8.79 | 8.22 | 3.93 | 10.5 | 4.85 | 2.69 | 3.54
ACTCGGAGGCCAAAGGTCAGAGCTACGCCAGTGA | 4.54 | 6.25 | 4.8 | 0.776 | 6.62 | 3.06 | -0.031 | 0.616
GATACAGGGTCAGCTAGAGGCCAGAGTTTGGAAA | 3.66 | 6.53 | 4.92 | 1.38 | 4.29 | 3.04 | 0.526 | 1.17
